Measurements taken from ChEMBL document CHEMBL4513141, “CO-ADD screening of NIH (USA) - Clinical Collection” (2021).
Values joined by “and” are separate entries in the source; they are usually repeats but may differ in a detail not shown here. Equal entries are not always repeated. Results with a measured potency or affinity are listed apart.

Tests used:
[1] = tested on: Klebsiella pneumoniae; conditions: Concentration 20 uM, ASSAY_TEST Inhibition of Bacterial Growth, detection method Absorption (OD600), MEDIA CAMHB, plate type 384well, NBS, CORNING #3640, time 18 hr
[2] = tested on: Candida albicans; conditions: 20 µM
[3] = tested on: Cryptococcus neoformans; conditions: Concentration 20 uM, ASSAY_TEST Inhibition of Fungal Growth, detection method Resazurin, Absorption (OD600-OD570), plate type 384well, NBS, CORNING #3640

Row | SMILES | Inhibition [1] [%] | Inhibition [2] | Inhibition [3] [%] | Inhibition ([1]; 20 µM) | Inhibition ([3]; 20 µM)
1 | CCc1cc(C(N)=S)ccn1 [ETHIONAMIDE] | 13.14 | 1.99% | -7.71 |  | 
2 | O=C(O)c1cccnc1 [NIACIN] | 4.99 | 2.72% | -3.83 |  | 
3 | CN(C)CC[C@@H](c1ccc(Br)cc1)c1ccccn1.O=C(O)/C=C\C(=O)O [DEXBROMPHENIRAMINE MALEATE] | -0.14 | 1.43% | -3.8 |  | 
4 | Cl.O[C@@H](c1cc(C(F)(F)F)nc2c(C(F)(F)F)cccc12)[C@H]1CCCCN1 | 14.04 | 5.35% |  |  | 
5 | CN1CCC(=C2c3ccccc3CCc3sccc32)CC1.O=C(O)/C=C\C(=O)O | 13.2 | 3.52% | -10.62 |  | 
6 | C[C@@H]1C[C@H]2[C@@H]3CCC4=CC(=O)C=C[C@]4(C)[C@@]3(F)[C@@H](O)C[C@]2(C)[C@@]1(O)C(=O)CO [DEXAMETHASONE] |  | 1.68% and 4.41% |  | -0.78% and 2.8% | -1.2% and -1.22%
7 | O=S(=O)([O-])CCS.[Na+] [MESNA] | 6.51 | 4.45% | 1.48 |  | 
8 | C[C@]12CC[C@@H]3c4ccc(OS(=O)(=O)[O-])cc4CC[C@H]3[C@@H]1CCC2=O.[Na+] [ESTRONE SODIUM SULFATE] | 1.74 | 3.72% | -4.65 |  | 
9 | CCc1c(C)[nH]c2c1C(=O)C(CN1CCOCC1)CC2.Cl (configuration not stated) [MOLINDONE HYDROCHLORIDE] | -0.12 | 3.99% | 6.64 |  | 
10 | CC(CCCCC(=O)Nc1ccc(C(F)(F)F)cc1)NCCc1c[nH]cn1.O=C(O)/C=C\C(=O)O.O=C(O)/C=C\C(=O)O (configuration not stated) | 6.44 | 2.76% | -4.87 |  | 
11 | CCCOc1ccc(C(=O)OCCN(CC)CC)cc1N.Cl [PROPARACAINE HYDROCHLORIDE] | 1.6 | 0.55% | 2.64 |  | 
12 | C[C@H]1[C@@H](OC(=O)CCC(=O)O)O[C@@H]2O[C@@]3(C)CC[C@H]4[C@H](C)CC[C@@H]1[C@@]24OO3 | 13.77 | 26.5% | -1.11 |  | 
13 | C[C@H]1O[C@@H](O[C@H]2[C@@H](O)C[C@H](O[C@H]3[C@@H](O)C[C@H](O[C@H]4CC[C@@]5(C)[C@H](CC[C@@H]6[C@@H]5C[C@@H](O)[C@]5(C)C(C7=CC(=O)OC7)CC[C@]65O)C4)O[C@@H]3C)O[C@@H]2C)C[C@H](O)[C@@H]1O (some centres not stated) | 10.13 | 4.95% | -6 |  | 
14 | Cn1nnc2c(C(N)=O)ncn2c1=O [TEMOZOLOMIDE] | 7.88 | 1.91% | -1.17 |  | 
15 | CNCC(O)c1ccc(O)c(O)c1 (configuration not stated) [RACEPINEPHRINE] | 12.35 | 4.12% | -0.68 |  | 
16 | O=C1CCc2ccc(OCCCCN3CCN(c4cccc(Cl)c4Cl)CC3)cc2N1 [ARIPIPRAZOLE] | 2.6 | -0.97% | 6.93 |  | 
17 | COc1cc(OC)c(C(=O)CCCN2CCCC2)c(OC)c1.Cl | 10.87 | 3.75% | -6.77 |  | 
18 | CC(=O)OCC(=O)NCCCOc1cccc(CN2CCCCC2)c1.Cl [ROXATIDINE ACETATE HYDROCHLORIDE] | 15.18 | 3.06% | -4.65 |  | 
19 | CCN(CC)CCNC(=O)c1ccc(N)cc1.Cl [PROCAINAMIDE HYDROCHLORIDE] | -3.79 | 0.33% | 3.84 |  | 
20 | CCOc1cc(N)c(Cl)cc1C(=O)NCC1CN(Cc2ccc(F)cc2)CCO1.O=C(O)CC(O)(CC(=O)O)C(=O)O (configuration not stated) [MOSAPRIDE CITRATE] | 16.24 | 1.57% | -5.5 |  | 
21 | CCOC(=O)C1(CCCCCCOc2ccc(Cl)cc2)CO1 (stereo not drawn) [rac-ETOMOXIR] | 8.69 | 1.76% | -1.88 |  | 
22 | Cc1cccc(C)c1NC(=O)C(C)N (configuration not stated) [TOCAINIDE] | 13.74 | 1.33% | 0.27 |  | 
23 | COc1ccc(C2CNC(=O)C2)cc1OC1CCCC1 (configuration not stated) [ROLIPRAM] | 19.56 | 4.38% | -5.22 |  | 
24 | C[C@@H](O)[C@H]1C(=O)N2C(C(=O)O)=C(S[C@@H]3CN[C@H](C(=O)N(C)C)C3)[C@H](C)[C@H]12 [MEROPENEM] | 0.03 | 3.42% | 2.76 |  | 
25 | C=C[C@H]1CN2CC[C@H]1C[C@@H]2[C@@H](O)c1ccnc2ccc(OC)cc12 [QUINIDINE] | 12.62 | -0.46% |  |  | 
26 | CNCCCN1c2ccccc2CCc2ccccc21.Cl [DESIPRAMINE HYDROCHLORIDE] | 6.09 | 2.92% |  |  | 
27 | COc1ccccc1N1CCN(CCCNc2cc(=O)n(C)c(=O)n2C)CC1.Cl [URAPIDIL HYDROCHLORIDE] | 17.15 | 3.19% | -6.92 |  | 
28 | Nc1nc2c(ncn2COC(CO)CO)c(=O)[nH]1 [GANCICLOVIR] | 11.05 | 0% | -0.42 |  | 

Row | SMILES | Inhibition [1] [%] | Inhibition [2] | Inhibition [3] [%] | Inhibition ([1]; 20 µM) | Inhibition ([3]; 20 µM)
29 | NC(CO)(CO)CO.O=C(c1ccccc1)c1ccc2n1CCC2C(=O)O (configuration not stated) [KETOROLAC TROMETHAMINE] | 3.11 | -0.08% | -4.39 |  | 
30 | NS(=O)(=O)c1cc(C(=O)O)c(NCc2ccco2)cc1Cl [FUROSEMIDE] | 9.57 | 3.34% | -7.53 |  | 
31 | CC(=O)Nc1ccc(CC(=O)O)cc1 [ACTARIT] | 4.76 | -0.65% | 4.09 |  | 
32 | Cc1cccc(CN2CCN(C(c3ccccc3)c3ccc(Cl)cc3)CC2)c1.Cl.Cl (configuration not stated) | 10.89 | 1.13% | -13 |  | 
33 | Nc1c2c(nc3c1CCC3)CCCC2 [IPIDACRINE] | 15 | 3.22% | -0.69 |  | 
34 | COc1cc(C)nc(-n2nc(C)cc2OC)n1 [EPIRIZOLE] | 10.39 | -0.63% | 1.6 |  | 
35 | CC(=O)O[C@]1(C(C)=O)CC[C@H]2[C@@H]3C[C@H](C)C4=CC(=O)CC[C@]4(C)[C@H]3CC[C@@]21C [MEDROXYPROGESTERONE ACETATE] | 17.28 | 4.88% | -5.46 |  | 
36 | C[C@@H]1CN(CCCn2c3ccccc3c3ccccc32)C[C@H](C)N1.Cl.O | -0.67 | 0.45% | 2.04 |  | 
37 | OCc1cccnc1 [NICOTINYL ALCOHOL] | 6.16 | 2.84% | -7.14 |  | 
38 | CN1CCN(C2=Nc3cc(F)ccc3Cc3ccccc32)CC1 [FLUPERLAPINE] | 11.17 | 3.99% | -6.37 |  | 
39 | C=CCc1ccc(O)c(-c2ccc(O)c(CC=C)c2)c1 [HONOKIOL] | 7.54 | 3.92% | 0.25 |  | 
40 | CN1CCCCC1CCN1c2ccccc2Sc2ccc([S+](C)[O-])cc21.O=S(=O)(O)c1ccccc1 (configuration not stated) [MESORIDAZINE BESYLATE] | -1.64 | 4.29% | 2.61 |  | 
41 | Nc1nc(N)c2nc(-c3ccccc3)c(N)nc2n1 | -1.05 | 4.35% | 1.8 |  | 
42 | CC(C)c1nc(CN(C)C(=O)N[C@H](C(=O)N[C@@H](Cc2ccccc2)C[C@H](O)[C@H](Cc2ccccc2)NC(=O)OCc2cncs2)C(C)C)cs1 [RITONAVIR] | 14.84 | 1.82% | -5.87 |  | 
43 | COc1ccnc(C[S+]([O-])c2nc3cc(OC(F)F)ccc3[n-]2)c1OC.O.[Na+] (configuration not stated) [PANTOPRAZOLE SODIUM] | 5.85 | 19.6% | -26.37 |  | 
44 | CC(C)[C@H](N)C(=O)OCCOCn1cnc2c(=O)nc(N)[nH]c21.Cl [VALACYCLOVIR HYDROCHLORIDE] | 6.23 | 3.14% | -5.07 |  | 
45 | CC1CC2C3CCC4=CC(=O)C=CC4(C)[C@@]3(Cl)C(O)CC2(C)C1(O)C(=O)CO (some centres not stated) | 12.23 | 3.02% | -2.46 |  | 
46 | NC(=O)N1c2ccccc2C=Cc2ccccc21 [CARBAMAZEPINE] | 5.59 | 4.45% | -2.39 |  | 
47 | CC[C@@]1(O)C(=O)OCc2c1cc1n(c2=O)Cc2cc3c(CN(C)C)c(O)ccc3nc2-1.Cl [TOPOTECAN HYDROCHLORIDE] | 17.31 | 1.75% | -3.31 |  | 
48 | CN(C)CCCN1c2ccccc2CCc2ccc(Cl)cc21.Cl [CLOMIPRAMINE HYDROCHLORIDE] | 18.4 | 2.36% | -9.01 |  | 
49 | CN(C)CCC(c1ccc(Cl)cc1)c1ccccn1.O=C(O)/C=C\C(=O)O (configuration not stated) [CHLORPHENIRAMINE MALEATE] | 2.46 | 4.73% | 0.1 |  | 
50 | CCCc1cc(=O)[nH]c(=S)[nH]1 [PROPYLTHIOURACIL] | 16.2 | 3.22% | -1.39 |  | 
51 | CC1CNc2c(cccc2S(=O)(=O)N[C@@H](CCCNC(=N)N)C(=O)N2CC[C@@H](C)C[C@@H]2C(=O)O)C1 (some centres not stated) [ARGATROBAN] | 8.18 | 4.39% | -2.44 |  | 
52 | C[C@H](N[C@@H](CCc1ccccc1)C(=O)O)C(=O)N1CCC[C@H]1C(=O)O [ENALAPRILAT ANHYDROUS] | 8.45 | 2.99% | 1.01 |  | 
53 | COc1cc2nc(N3CCN(C(=O)C4COc5ccccc5O4)CC3)nc(N)c2cc1OC (configuration not stated) [DOXAZOSIN] | 13.22 | 3.14% | 2.35 |  | 
54 | CC#C[C@]1(O)CC[C@H]2[C@@H]3CCC4=CC(=O)CCC4=C3[C@@H](c3ccc(N(C)C)cc3)C[C@@]21C [MIFEPRISTONE] | 3.7 | 3.98% | -10.45 |  | 
55 | Cl.O.OC[C@H]1O[C@@H](n2cnc3c(N[C@H]4CCC[C@@H]4O)ncnc32)[C@@H](O)C1O (some centres not stated) | 8.61 | 3.02% | -2.1 |  | 
